According to PubChem BioAssay (NCATS):
Records with an inconclusive call do not appear. A call without a number means that no potency is given here. Active and inactive are the calls of the source. Unless noted, calls come from the whole dose curve; as a rule, active = well fitted curve in the direction sought with a large enough effect; inconclusive = small, poorly fitted or top-dose-only effect, or another doubt; inactive = no such curve, though single readings can be large; an effect the other way counts as inactive or inconclusive.

Columns and labels:
[1] = target: Glutaminase kidney isoform, mitochondrial (Homo sapiens) (UniProt O94925); experiment: qHTS for Inhibitors of Glutaminase (GLS): LOPAC Validation (AID 624146); note: nearly all actives have a fitted effect of over 60% in size; note: potency is the fitted concentration of half-maximal effect
Method in brief: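 Human kidney-isoform GLS in 45 mM KH2PO4 pH 8.2, 0.02% Tween-20, with compound, started with 1mM L-Glutamine (added stock). Glutamate oxidase/HRP/Amplex red coupled fluorescence read at start and after 30 min at RT.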

[2] = qHTS of Trypanosoma Brucei Inhibitors: LOPAC Validation (AID 624147)
Method in brief: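 Glycolytic pyruvate kinase of T. brucei was incubated with substrate, test compound and 130 uM ADP for 45 minutes at room temperature. Luminescent Kinase-Glo Plus signal was measured after 10 minutes.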

[3] = target: Glucagon-like peptide 1 receptor (Homo sapiens) (UniProt P43220); experiment: qHTS of GLP-1 Receptor Agonists: LOPAC Validation (AID 624148);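 note: higher luminescence signal means agonism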
Method in brief: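 HEK293 cells stably co-expressing GLP-1R and a cAMP-responsive luciferase reporter, plated 12 hours before compound, then incubated 4-6 hr at 37 deg C. Luminescence read 12 min after detection reagent.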

[4] = qHTS of Nrf2 Activators: LOPAC Validation (AID 624149)
Method in brief: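 Following overnight seeding in 5% FBS OPTI-MEM, AREc32_Fluc cells receive compounds for a 24 hr incubation at 37 deg C with 5% CO2. Steady-Glo is added, and after 30 min at RT luminescence is recorded.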

[5] = HTS Assay for Allosteric Antagonists of the Human D2 Dopamine Receptor: Hit Validation in HTRF (AID 624455);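 note: stable D1 dopamine receptor cell line scored for blocking the D1 response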
Method in brief: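 Validation of hits used D1 receptor stably expressed in cells with HTRF detection of response inhibition; origin screen measured calcium flux following EC80 dopamine in a force-coupled, inducible Hek293 Trex D2 cell line.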

[6] = S16 Schwann cell PMP22 intronic element firefly luciferase assay (AID 624032); note: nearly all actives have a fitted effect of over 30% in size; note: potency is the fitted concentration of half-maximal effect
Method in brief: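 Rat S16 Schwann cells stably carrying firefly luciferase driven by a PMP22 intronic element, in 10% FBS, treated 24 h at 37 C. ONE-Glo luminescence normalized to PTC124 control and DMSO (0%); curves classed by r2, magnitude and activity.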

[7] = S16 Schwann cell PMP22 intronic element beta-lactamase assay (AID 624044; calls by dose curve; note: nearly all actives have a fitted effect of over 15% in size)
Method in brief: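 Beta-lactamase reporter under a PMP22 intronic regulatory element in stable S16 rat Schwann cells; 24 h compound exposure. 460 nm blue signal normalized between DMSO (0%) and potassium clavulanate, with 535 nm FRET tracking viability; curves classed by r2 and response.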

Glutaminase kidney isoform, mitochondrial (Homo sapiens), sequence (O94925 whole entry, looked up, canonical isoform): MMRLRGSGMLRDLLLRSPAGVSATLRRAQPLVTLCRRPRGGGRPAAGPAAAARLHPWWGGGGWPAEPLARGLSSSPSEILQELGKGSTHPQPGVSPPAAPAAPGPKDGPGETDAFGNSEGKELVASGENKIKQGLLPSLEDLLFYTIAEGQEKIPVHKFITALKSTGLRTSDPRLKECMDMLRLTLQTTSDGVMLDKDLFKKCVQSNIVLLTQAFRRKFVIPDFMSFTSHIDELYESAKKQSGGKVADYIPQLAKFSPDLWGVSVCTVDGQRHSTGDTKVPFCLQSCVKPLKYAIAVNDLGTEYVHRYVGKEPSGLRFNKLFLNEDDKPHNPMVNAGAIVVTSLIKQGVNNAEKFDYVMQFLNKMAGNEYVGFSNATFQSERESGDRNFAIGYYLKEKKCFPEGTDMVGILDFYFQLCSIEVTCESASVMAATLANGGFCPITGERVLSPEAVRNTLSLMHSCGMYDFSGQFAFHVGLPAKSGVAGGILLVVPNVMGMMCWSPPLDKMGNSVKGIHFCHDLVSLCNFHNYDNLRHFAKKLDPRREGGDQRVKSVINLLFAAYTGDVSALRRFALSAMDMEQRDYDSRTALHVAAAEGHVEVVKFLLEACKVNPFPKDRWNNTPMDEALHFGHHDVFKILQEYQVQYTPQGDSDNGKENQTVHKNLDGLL
Glucagon-like peptide 1 receptor (Homo sapiens), sequence (P43220 whole entry, looked up): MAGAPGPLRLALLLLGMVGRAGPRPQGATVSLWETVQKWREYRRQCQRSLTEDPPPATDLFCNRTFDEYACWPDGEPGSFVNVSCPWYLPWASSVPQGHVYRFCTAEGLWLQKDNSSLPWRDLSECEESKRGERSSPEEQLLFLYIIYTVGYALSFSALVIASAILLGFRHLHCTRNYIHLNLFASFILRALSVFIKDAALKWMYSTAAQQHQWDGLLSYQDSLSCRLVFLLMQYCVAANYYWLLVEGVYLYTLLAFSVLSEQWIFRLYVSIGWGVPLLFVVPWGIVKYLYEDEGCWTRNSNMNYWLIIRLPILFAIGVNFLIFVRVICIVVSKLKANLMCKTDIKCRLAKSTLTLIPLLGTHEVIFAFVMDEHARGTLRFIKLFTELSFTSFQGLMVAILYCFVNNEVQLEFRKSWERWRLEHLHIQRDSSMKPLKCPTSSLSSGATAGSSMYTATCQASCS

| Compound | Potency [1] | outcome [2] | outcome [3] | outcome [4] | outcome [5] | Potency [6] | Potency [7] |
| --- | --- | --- | --- | --- | --- | --- | --- |
| Cc1nn(-c2ccccc2)c(C)c1/C=N/N1CCN(Cc2ccccc2)CC1 | inactive | inactive | inactive | inactive | inactive | – | – |
| NC(N)=NCCCCN=C(N)N | inactive | inactive | inactive | inactive | inactive | – | – |
| Nc1ccc2cc3ccc(N)cc3nc2c1 | – | – | – | – | – | inactive | – |
| Brc1ccc([C@H]2CN3CCSC3=N2)cc1 | inactive | inactive | inactive | inactive | inactive | – | – |
| Cn1cnc2c(NCc3ccccc3)nc(NCCO)nc21 | inactive | inactive | inactive | inactive | inactive | – | – |
| C[N+](C)(C)CCO | inactive | inactive | inactive | inactive | inactive | – | – |
| O=[N+]([O-])c1ccc(O)c2ncccc12 | – | – | – | – | – | inactive | – |
| CC(NCCC(c1ccccc1)c1ccccc1)c1ccccc1 (centres undefined) | – | – | – | – | – | – | inactive |
| CCCCCCCCCCCCCCCC[N+](C)(C)Cc1ccccc1 | – | – | – | – | – | 14.4 µM (active) | inactive |
| Clc1ccc2c(c1)N=C(N1CCNCC1)c1ccccc1N2 | inactive | inactive | inactive | inactive | inactive | – | – |
| Nc1ncnc2nc[nH]c12 | – | – | – | – | – | inactive | inactive |
| Nc1ncnc2n[nH]c(Nc3ccc(F)cc3)c12 | 10 µM (active) | inactive | inactive | inactive | inactive | – | – |
| COC(=O)C1=CO[C@@H](O)[C@@H]2C(CO)=CC[C@H]12 | inactive | inactive | inactive | inactive | inactive | – | – |
| COc1cccc2c1[C@@H]1CN(CCCCn3c(=O)[nH]c4c(sc5ncc(-c6ccccc6)nc54)c3=O)C[C@@H]1CO2 | inactive | inactive | inactive | inactive | inactive | – | – |
| O=S(=O)(O)c1ccc2nc(-c3ccccc3)[nH]c2c1 | – | – | – | – | – | inactive | inactive |
